Experimental data published in PubChem BioAssay AID1159580 (chemical genetic matrix, 2015).
Screen size: about 5,500 compounds; about 2,000 (36%) were called active. About 18% were inconclusive and are not listed. Some of the results follow. Values without a mark were called inactive. Rule as the data show it: active = normalized growth mostly below about 0.91 (no sharp cut-off); inconclusive = no clear call, values can overlap the other calls; inactive = mostly above about 0.92.

Experiment: chemical genetic growth profiling, strain panel (AID 1159580);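 also: tested at 20 µM; growth read once vehicle control cultures reached saturation at 30 °C; 1 = growth at the plate median or of vehicle wells; lower values mean less growth of the strain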
Settings: growth OD
[1] = S. cerevisiae deletion strains, locus YAL013W, strain DEP1, stronger effect = lower value
[2] = S. cerevisiae deletion strains, locus YBR229C, strain ROT2, stronger effect = lower value
[3] = S. cerevisiae deletion strains, locus YDL101C, strain DUN1, stronger effect = lower value
[4] = S. cerevisiae deletion strains, locus YDR150W, strain NUM1, stronger effect = lower value
[5] = S. cerevisiae deletion strains, locus YEL061C, strain CIN8, stronger effect = lower value
[6] = S. cerevisiae deletion strains, locus YGR078C, strain PAC10, stronger effect = lower value
[7] = S. cerevisiae deletion strains, locus YHR030C, strain SLT2, stronger effect = lower value
[8] = S. cerevisiae deletion strains, locus YHR087W, strain rtc3, stronger effect = lower value
[9] = S. cerevisiae deletion strains, locus YJR043C, strain POL32, stronger effect = lower value
[10] = S. cerevisiae deletion strains, locus YJR075W, strain HOC1, stronger effect = lower value
[11] = S. cerevisiae deletion strains, locus YLR039C, strain RIC1, stronger effect = lower value
[12] = S. cerevisiae deletion strains, locus YLR058C, strain SHM2 (second series), stronger effect = lower value
[13] = S. cerevisiae deletion strains, locus YLR085C, strain ARP6, stronger effect = lower value
[14] = S. cerevisiae deletion strains, locus YLR262C, strain YPT6, stronger effect = lower value
[15] = S. cerevisiae deletion strains, locus YML094W, strain GIM5, stronger effect = lower value
[16] = S. cerevisiae deletion strains, locus YMR219W, strain ESC1, stronger effect = lower value
[17] = S. cerevisiae deletion strains, locus YMR263W, strain SAP30, stronger effect = lower value
[18] = S. cerevisiae deletion strains, locus YNL153C, strain GIM3, stronger effect = lower value
[19] = S. cerevisiae deletion strains, locus YNL298W, strain CLA4 (second series), stronger effect = lower value
[20] = S. cerevisiae deletion strains, locus YNL322C, strain KRE1, stronger effect = lower value
[21] = S. cerevisiae deletion strains, locus YNR030W, strain Alg12, stronger effect = lower value
[22] = S. cerevisiae deletion strains, locus YPL055C, strain LGE1, stronger effect = lower value
[23] = S. cerevisiae deletion strains, locus YPL241C, strain CIN2, stronger effect = lower value
[24] = S. cerevisiae deletion strains, locus YPR135W, strain CTF4, stronger effect = lower value
[25] = S. cerevisiae strains, strain wild type, stronger effect = lower value

**Q.** For COc1ccc(Oc2ccc(C(F)(F)F)cc2[N+](=O)[O-])cc1, which normalized growth [1] is on record?
**A.** The normalized growth was 0.986.

**Q.** And the normalized growth [2]?
**A.** Its normalized growth is 0.96.

**Q.** And the normalized growth (S. cerevisiae deletion strains, locus YCL061C, strain MRC1, stronger effect = lower value)?
**A.** The normalized growth was 0.931.

**Q.** And the normalized growth [3]?
**A.** Its normalized growth is 0.924.

**Q.** And the normalized growth (S. cerevisiae deletion strains, locus YDL134C, strain PPH21, stronger effect = lower value)?
**A.** Its normalized growth is 1.03.

**Q.** And the normalized growth [4]?
**A.** Its normalized growth is 0.886.

**Q.** And the normalized growth [5]?
**A.** Its normalized growth is 1.03.

**Q.** What about the normalized growth [6] of the same compound?
**A.** Its normalized growth is 0.951.

**Q.** And the normalized growth [7]?
**A.** The normalized growth was 0.927.

**Q.** And the normalized growth [8]?
**A.** Its normalized growth is 0.993.

**Q.** What about the normalized growth (S. cerevisiae deletion strains, locus YJL187C, strain SWE1, stronger effect = lower value) of the same compound?
**A.** Its normalized growth is 0.965.

**Q.** And the normalized growth [9]?
**A.** Its normalized growth is 0.946.

**Q.** And the normalized growth [10]?
**A.** Its normalized growth is 0.925.

**Q.** And the normalized growth [11]?
**A.** Its normalized growth is 0.901.

**Q.** What about the normalized growth [12] of the same compound?
**A.** Its normalized growth is 1.02.

**Q.** What about the normalized growth [13] of the same compound?
**A.** The normalized growth was 0.896.

**Q.** What about the normalized growth [14] of the same compound?
**A.** Its normalized growth is 0.926.

**Q.** What about the normalized growth [15] of the same compound?
**A.** The normalized growth was 1.06.

**Q.** And the normalized growth [16]?
**A.** Its normalized growth is 0.996.

**Q.** What about the normalized growth [17] of the same compound?
**A.** Its normalized growth is 0.917.

**Q.** What about the normalized growth (S. cerevisiae deletion strains, locus YMR307W, strain GAS1, stronger effect = lower value) of the same compound?
**A.** Its normalized growth is 0.911.

**Q.** And the normalized growth [18]?
**A.** The normalized growth was 0.947.

**Q.** What about the normalized growth [19] of the same compound?
**A.** Its normalized growth is 0.987.

**Q.** And the normalized growth [20]?
**A.** Its normalized growth is 1.01.

**Q.** And the normalized growth [21]?
**A.** Its normalized growth is 0.924.

**Q.** What about the normalized growth [22] of the same compound?
**A.** The normalized growth was 0.898.

**Q.** And the normalized growth [23]?
**A.** Its normalized growth is 0.952.

**Q.** And the normalized growth [24]?
**A.** The normalized growth was 0.624 (active).

**Q.** And the normalized growth [25]?
**A.** Its normalized growth is 0.978.

**Q.** What does the source list for COc1c([N+](=O)[O-])cc(C(F)(F)F)cc1[N+](=O)[O-]?
**A.** normalized growth [1]: 0.978; normalized growth [2]: 1.01; normalized growth [3]: 0.982; normalized growth [4]: 0.964; normalized growth [5]: 1.01; normalized growth [6]: 0.975; normalized growth [7]: 0.732; normalized growth [8]: 1.04; normalized growth [9]: 0.966; normalized growth [10]: 1.03; normalized growth (S. cerevisiae deletion strains, locus YKL190W, strain CNB1, stronger effect = lower value): 0.998; normalized growth [11]: 0.486 (active); normalized growth [12]: 1.02; normalized growth [13]: 0.823; normalized growth [14]: 0.453 (active); normalized growth [15]: 0.903; normalized growth [16]: 1; normalized growth [17]: 0.971; normalized growth (S. cerevisiae deletion strains, locus YNL128W, strain TEP1, stronger effect = lower value): 0.976; normalized growth [18]: 0.985; normalized growth [19]: 0.946; normalized growth [20]: 0.971; normalized growth [21]: 0.975; normalized growth [22]: 0.989; normalized growth [23]: 0.95; normalized growth [24]: 0.902; normalized growth [25]: 0.979
